In PubChem BioAssay (Tox21):
Several values for one entry are separate records, joined by “and”; a condition that tells them apart may be missing. Identical values can stand only once. Results filed as inconclusive are left out. Entries that show only a call come without a potency. A structure can be active in one record and inactive in another. Activity calls are given as the source filed them. Unless noted, calls come from the whole dose curve; as a rule, active = well fitted curve in the direction sought with a large enough effect in the repeat runs; inconclusive = weak or mixed curves; inactive = no such curve, though single readings can be large; an effect the other way counts as inactive or inconclusive.

What was measured:
[1] = target: Thyrotropin receptor (Homo sapiens) (UniProt P16473); assay: qHTS assay to identify small molecule antagonists of the thyroid stimulating hormone receptor (TSHR) signaling pathway (AID 1259385; calls by dose curve; note: nearly all actives have a fitted effect of over 20% in size; note: potency is the fitted concentration of half-maximal effect)
Thyrotropin receptor (Homo sapiens), sequence (P16473 whole entry, looked up): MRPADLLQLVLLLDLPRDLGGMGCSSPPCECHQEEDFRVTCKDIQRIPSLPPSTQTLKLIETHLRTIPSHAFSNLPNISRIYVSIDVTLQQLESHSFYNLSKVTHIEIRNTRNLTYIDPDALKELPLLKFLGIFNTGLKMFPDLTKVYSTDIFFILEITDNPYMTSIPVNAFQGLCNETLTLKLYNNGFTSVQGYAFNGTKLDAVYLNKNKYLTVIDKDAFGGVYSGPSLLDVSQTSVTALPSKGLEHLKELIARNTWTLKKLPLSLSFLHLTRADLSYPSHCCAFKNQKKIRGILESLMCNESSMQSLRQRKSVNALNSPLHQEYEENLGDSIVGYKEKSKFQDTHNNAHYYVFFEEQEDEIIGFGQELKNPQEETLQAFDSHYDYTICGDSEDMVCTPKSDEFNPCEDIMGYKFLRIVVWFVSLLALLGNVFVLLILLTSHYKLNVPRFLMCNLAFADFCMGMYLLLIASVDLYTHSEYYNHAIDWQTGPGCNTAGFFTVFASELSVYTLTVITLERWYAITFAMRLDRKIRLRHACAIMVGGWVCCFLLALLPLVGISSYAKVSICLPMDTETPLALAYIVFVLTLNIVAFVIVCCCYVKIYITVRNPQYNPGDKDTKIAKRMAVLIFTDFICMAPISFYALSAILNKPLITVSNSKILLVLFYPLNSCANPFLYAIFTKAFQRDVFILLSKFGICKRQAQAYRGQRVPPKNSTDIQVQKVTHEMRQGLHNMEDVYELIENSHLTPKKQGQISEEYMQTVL
In short: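 Antagonist mode: compound-treated TSHR-expressing HEK293 cells were stimulated with 1.5 ng/mL TSH (final) in presence of Ro20-1724 for 30 min at RT. HTRF cAMP detection after 1 h; each compound tested at 15 concentrations, triplicate.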

[2] = qHTS assay to identify small molecule agonists of the estrogen receptor alpha (ER-alpha) signaling pathway in the presence of an antagonist - cell viability counter screen (AID 1259386);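 note: cells exposed to compounds for 22 h at 37 °C before the viability read; nearly all actives have a fitted effect of over 30% in size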; note: potency is the fitted concentration of half-maximal effect
In short: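 VM7Luc4E2, stripped-serum pre-culture 5 d; 24hr plating; +ICI-182,780 10.0nM final; cpds 15 conc, 22hr, 37C/5% CO2; CellTiter-Fluor added at 21hr, fluorescence 1hr later.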

[3] = target: Progesterone receptor (Homo sapiens) (UniProt P06401); assay: qHTS assay to identify small molecule agonists of the progesterone receptor (PR) signaling pathway (AID 1346784; calls by dose curve; note: nearly all actives have a fitted effect of over 30% in size; note: potency is the fitted concentration of half-maximal effect)
Progesterone receptor (Homo sapiens), sequence (P06401 whole entry, looked up): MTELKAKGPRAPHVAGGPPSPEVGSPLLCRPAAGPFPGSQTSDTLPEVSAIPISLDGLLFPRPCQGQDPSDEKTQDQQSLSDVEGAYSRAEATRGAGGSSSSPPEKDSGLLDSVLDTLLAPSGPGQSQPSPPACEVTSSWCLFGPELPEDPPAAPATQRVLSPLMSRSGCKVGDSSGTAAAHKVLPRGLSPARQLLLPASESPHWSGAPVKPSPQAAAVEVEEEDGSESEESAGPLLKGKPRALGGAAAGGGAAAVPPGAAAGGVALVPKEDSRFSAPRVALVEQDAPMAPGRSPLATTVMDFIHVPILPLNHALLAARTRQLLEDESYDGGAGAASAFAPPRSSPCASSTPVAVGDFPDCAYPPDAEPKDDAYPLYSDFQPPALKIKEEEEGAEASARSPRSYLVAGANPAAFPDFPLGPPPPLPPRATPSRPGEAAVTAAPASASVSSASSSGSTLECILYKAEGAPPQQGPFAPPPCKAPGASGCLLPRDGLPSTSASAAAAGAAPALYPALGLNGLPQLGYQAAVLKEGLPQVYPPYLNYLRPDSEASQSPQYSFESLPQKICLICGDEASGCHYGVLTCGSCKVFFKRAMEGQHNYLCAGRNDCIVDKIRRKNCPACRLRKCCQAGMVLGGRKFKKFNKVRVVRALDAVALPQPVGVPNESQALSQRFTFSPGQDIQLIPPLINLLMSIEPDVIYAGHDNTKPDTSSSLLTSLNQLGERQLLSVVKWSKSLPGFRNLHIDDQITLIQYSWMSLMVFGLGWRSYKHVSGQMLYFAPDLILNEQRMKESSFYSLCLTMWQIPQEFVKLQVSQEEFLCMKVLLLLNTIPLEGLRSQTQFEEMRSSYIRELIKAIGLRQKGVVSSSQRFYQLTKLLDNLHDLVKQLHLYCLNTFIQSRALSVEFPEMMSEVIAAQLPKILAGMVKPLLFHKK
In short: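 PR-UAS-bla HEK 293T cells (beta-lactamase reporter under UAS) in 2% charcoal-stripped FBS, dosed with 23 nL compound after 6 hr, incubated 16hr at 37C. LiveBLAzer B/G FRET substrate added, fluorescence read after 2 hours.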

[4] = qHTS assay to identify small molecule antagonists of the progesterone receptor (PR) signaling pathway - cell viability counter screen (AID 1346798); note: nearly all actives have a fitted effect of over 50% in size; note: potency is the fitted concentration of half-maximal effect
In short: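 PR-UAS-bla HEK293T cells, 3,000/well in 2% charcoal-stripped FBS medium, dosed with compounds plus R5020 agonist and incubated 16 h at 37C. Viability then measured in the same wells by CellTiter-Glo luminescence after 30 min at RT.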

[5] = qHTS assay to identify small molecule antagonists of the TGF-beta/Smad signaling pathway - cell viability counter screen (AID 1346824); note: nearly all actives have a fitted effect of over 50% in size
In short: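 Cytotoxicity counter-screen run in the same wells as the beta-lactamase Smad reporter read: CellTiter-Glo luminescence after 30 min at room temperature. HEK 293T SBE-bla cells had 5 hr compound exposure at 37 C with TGF-beta1 (0.25 ng/mL stock).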

[6] = qHTS assay to identify small molecule agonists of the TGF-beta/Smad signaling pathway - cell viability counter screen (AID 1346829); note: top concentration of the series differs between compounds; nearly all actives have a fitted effect of over 45% in size
In short: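 After overnight seating at 37 C and 5% CO2, reporter cells got compounds for 5 hr and FRET substrate for 2 hr; cell viability then came from CellTiter-Glo luminescence.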

[7] = qHTS assay to identify small molecule agonists of the TGF-beta/Smad signaling pathway (AID 1346859; active = well fitted activation curve with a large enough effect in the signal ratio in the repeat runs, not every such curve was filed as active; the % refers to the signal ratio; note: series mostly up to about 77 µM)
In short: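 SBE-bla HEK293T cells plated overnight, then compound exposure for 5 h at 37 C. Beta-lactamase reporter read with LiveBLAzer B/G FRET substrate after 2 h at room temperature, fluorescence at 405 nm excitation, 460/530 nm emission.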

[8] = target: Thyrotropin-releasing hormone receptor (Homo sapiens) (UniProt P34981); assay: qHTS assay to identify small molecule antagonists of the thyrotropin-releasing hormone receptor (TRHR) signaling pathway (AID 1346877; active = well fitted inhibition curve with a large enough effect in the repeat runs, not every such curve was filed as active; note: series mostly up to about 51 µM)
Thyrotropin-releasing hormone receptor (Homo sapiens), sequence (P34981 whole entry, looked up): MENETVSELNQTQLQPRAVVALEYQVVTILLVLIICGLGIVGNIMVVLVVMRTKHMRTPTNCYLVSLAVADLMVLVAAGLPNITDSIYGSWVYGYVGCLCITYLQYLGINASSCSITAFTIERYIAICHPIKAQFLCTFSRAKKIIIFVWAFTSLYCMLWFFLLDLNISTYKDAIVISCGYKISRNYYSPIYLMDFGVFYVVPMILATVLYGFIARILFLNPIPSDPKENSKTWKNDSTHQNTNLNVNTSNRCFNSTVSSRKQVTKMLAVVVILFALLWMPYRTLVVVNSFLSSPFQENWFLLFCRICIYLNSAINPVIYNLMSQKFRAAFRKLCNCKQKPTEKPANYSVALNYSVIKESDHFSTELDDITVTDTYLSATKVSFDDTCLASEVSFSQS
In short: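 Intracellular calcium fluorescence, read kinetically every second over 3 min, reports TRH-evoked signalling in HEK293 cells carrying TRHR. Test compounds were added 5 min ahead of a 1 nM TRH challenge.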

[9] = target: Progesterone receptor (Homo sapiens) (UniProt P06401); assay: qHTS assay to identify small molecule antagonists of the progesterone receptor (PR) signaling pathway (AID 1346795; active = well fitted inhibition curve with a large enough effect in the signal ratio in the repeat runs, not every such curve was filed as active; the % refers to the signal ratio; note: potency is the fitted concentration of half-maximal effect)
In short: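 PR-UAS-bla HEK293T cells with beta-lactamase reporter under UAS control, in 2% charcoal-stripped FBS, treated with compounds plus 1 nM promegestone (R5020, final) for 16 hr at 37C. Read-out: FRET beta-lactamase substrate fluorescence after 2 hr at room temperature.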

[10] = qHTS assay to identify small molecule agonists of the progesterone receptor (PR) signaling pathway - cell viability counter screen (AID 1346799; calls by dose curve; note: nearly all actives have a fitted effect of over 45% in size; note: potency is the fitted concentration of half-maximal effect)
In short: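 Counter screen in the PR-UAS-bla HEK293T wells (2% charcoal-stripped FBS, 16 h compound exposure at 37 C) after the bla read. CellTiter-Glo added, 30 min at room temperature, luminescence read as cell viability.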

Compound	Potency [1]	Potency [2]	Potency [3]	Potency [4]	Potency [5]	Potency [6]	outcome [7]	Potency [8]	Potency [9]	Potency [10]	activation [7]
C#C[C@]1(O)CC[C@H]2[C@@H]3CCc4cc(OC)ccc4[C@H]3CC[C@@]21C	inactive	inactive	7.7 µM (active)	inactive	inactive	inactive	inactive	inactive	–	–	–
O=C(Nc1ccc(Cl)cc1)Nc1ccc(Cl)c(Cl)c1	61.1 µM (active)	inactive and 33.5 µM (active)	inactive	–	inactive	inactive	–	–	–	–	–
O=C(COc1ccc(Cl)cc1)N1CCN(Cc2ccc3c(c2)OCO3)CC1	inactive	inactive	inactive	inactive	inactive	inactive	inactive	inactive	–	–	–
CN1C(C(=O)Nc2ccccn2)=C(O)c2ccccc2S1(=O)=O	inactive	–	inactive	inactive	inactive	inactive	inactive	inactive	inactive	inactive	–
COc1ccccc1/C=C/C=O	inactive	–	inactive	inactive	inactive	inactive	–	–	inactive	inactive	–
Nc1ncn([C@@H]2O[C@H](CO)[C@@H](O)[C@H]2O)c(=O)n1	inactive	inactive	–	inactive	inactive	inactive	–	inactive	–	inactive	–
Cc1c(C(N)=O)cc([N+](=O)[O-])cc1[N+](=O)[O-]	inactive	inactive	inactive	inactive	–	inactive	–	–	–	inactive	–
CNCCCC12CCC(c3ccccc31)c1ccccc12	inactive	–	inactive	13.7 µM (active) and 26.6 µM (active)	inactive	inactive	–	–	–	19.3 µM (active) and inactive	–
CC(C)Oc1ccc2c(=O)c(-c3ccccc3)coc2c1	inactive	–	inactive	–	inactive	inactive	inactive	–	inactive	–	–
COC(C)COC(C)COC(C)CO (stereo not given)	inactive	–	inactive	inactive	inactive	inactive	–	inactive	inactive	inactive	–
CC(C)CC(C)(O)C#CC(C)(O)CC(C)C (stereo not given)	inactive	inactive	inactive	–	inactive	inactive	inactive	–	–	inactive	–
Cc1ccc2c(n1)Oc1ccc(C(C)C(=O)OCC(=O)N(C)C)cc1C2 (stereo not given)	inactive	–	inactive	inactive	inactive	inactive	inactive	–	inactive	inactive	–
Cc1cccc(N(C)C(=S)Oc2ccc3ccccc3c2)c1	inactive	inactive	inactive	inactive	inactive	inactive	inactive	–	–	–	–
Cc1cccc(C(=O)O)c1	inactive	–	inactive	inactive	inactive	inactive	inactive	–	inactive	inactive	–
C=CC(C)(CCC=C(C)C)OC(C)=O (stereo not given)	inactive	inactive	inactive	inactive	inactive	inactive	–	inactive	–	inactive	–
c1ccc2c(c1)c1cccc3ccc4cccc2c4c31	inactive	inactive	inactive	inactive	inactive	inactive	inactive	inactive	–	inactive	–
CC(=O)c1ccccn1	inactive	–	inactive	inactive	inactive	inactive	inactive	–	inactive	inactive	–
COc1ccc(C(=O)CC(=O)c2ccc(C(C)(C)C)cc2)cc1	inactive	–	inactive	inactive	inactive	inactive	inactive	inactive	inactive	inactive	–
CC(=O)O[C@]1(C(C)=O)CC[C@H]2[C@@H]3C=C(Cl)C4=CC(=O)[C@@H]5C[C@@H]5[C@]4(C)[C@H]3CC[C@@]21C	inactive	inactive	–	inactive	inactive	inactive	–	–	–	–	–
CN(C)C(=N)N=C(N)N	inactive	inactive	inactive	inactive	inactive	inactive	inactive	inactive	–	inactive	–

Compound	Potency [1]	Potency [2]	Potency [3]	Potency [4]	Potency [5]	Potency [6]	outcome [7]	Potency [8]	Potency [9]	Potency [10]	activation [7]
O=C(c1ccccc1)c1ccc(O)cc1O	inactive	–	inactive	49.5 µM (active)	inactive	inactive	inactive	inactive	15.7 µM (active) and 19.3 µM (active)	–	–
S=C(NC1CCCCC1)NC1CCCCC1	inactive	inactive	inactive	6 µM (active) and 3.86 µM (active)	inactive	inactive	inactive	–	–	7.7 µM (active)	–
CC(C)=CCC/C(C)=C\CO	inactive	inactive	inactive	inactive	inactive	inactive	inactive	–	–	–	–
O=C1c2cccc(O)c2C(=O)c2c(O)cccc21	inactive	–	inactive	inactive	inactive	inactive	inactive	inactive	inactive	inactive	–
CN(C)c1nc(N(C)C)nc(N(C)C)n1	inactive	inactive	–	inactive	inactive	inactive	inactive	–	–	inactive	–
CCCCc1oc2ccccc2c1C(=O)c1cc(I)c(OCCN(CC)CC)c(I)c1	inactive	inactive	inactive	24.5 µM (active) and 11.9 µM (active)	inactive	–	–	inactive	–	19.5 µM (active) and 13.3 µM (active)	–
O=C1OC2(c3cc(Br)c(O)c(Br)c3Oc3c2cc(Br)c(O)c3Br)c2c(Cl)c(Cl)c(Cl)c(Cl)c21	inactive	–	inactive	inactive	inactive	inactive	inactive	–	inactive	inactive	–
COC(=O)C1=C(C)NC(C)=C(C(=O)OCCN(C)Cc2ccccc2)C1c1cccc([N+](=O)[O-])c1 (stereo not given)	inactive	–	inactive	30.5 µM (active)	inactive	inactive	inactive	inactive	–	30.5 µM (active)	–
CC(C)(C)NC(=O)[C@H]1CC[C@H]2[C@@H]3CC[C@H]4NC(=O)C=C[C@]4(C)[C@H]3CC[C@]12C	–	inactive	inactive	inactive	inactive	inactive	inactive	–	–	inactive	–
Cc1[nH]c(=O)c(C#N)cc1-c1ccncc1	inactive	–	–	inactive	inactive	inactive	inactive	–	–	2.73 µM (active) and inactive	–
CN(C)CCN(Cc1cccs1)c1ccccn1	inactive	–	inactive	inactive	inactive	inactive	inactive	–	–	inactive	–
COC(=O)c1ccccc1	inactive	–	inactive	inactive	inactive	inactive	–	inactive	–	inactive	–
Cc1cc2nc3c(=O)[nH]c(=O)nc-3n(C[C@H](O)[C@H](O)[C@H](O)CO)c2cc1C	–	–	inactive	inactive	inactive	inactive	–	–	–	inactive	-2.99% [at 15.8 µM] (inactive)
O=[N+]([O-])c1ccc2c(c1)Cc1ccccc1-2	inactive	–	inactive	inactive	inactive	inactive	–	–	–	inactive	–
NC=O	–	inactive	inactive	inactive	inactive	inactive	–	–	–	inactive	–
Cc1c(OCC(F)(F)F)ccnc1CS(=O)c1nc2ccccc2[nH]1 (stereo not given)	inactive	–	inactive	–	inactive	inactive	inactive	–	–	–	–
CC(C)OB(OC(C)C)OC(C)C	–	inactive	inactive	inactive	inactive	inactive	–	–	–	inactive	–
CCCCC/C=C/C=C/C=O	inactive	–	inactive	inactive	inactive	inactive	inactive	inactive	–	inactive	–
CCOC(=O)C(C#N)=C(c1ccccc1)c1ccccc1	inactive	–	inactive	inactive	inactive	inactive	inactive	–	–	inactive	–
CC(C)OC=O	inactive	–	inactive	inactive	inactive	inactive	–	inactive	–	inactive	–

Compound	Potency [1]	Potency [2]	Potency [3]	Potency [4]	Potency [5]	Potency [6]	outcome [7]	Potency [8]	Potency [9]	Potency [10]	activation [7]
C[C@]12CC[C@H]3[C@@H](CCC4=CC(=O)CC[C@@]43C)[C@@H]1CC[C@@H]2C(=O)CO	–	inactive	0.237 µM (active)	inactive	inactive	inactive	inactive	inactive	inactive	–	–
COc1cccc2c1C(=O)c1c(O)c3c(c(O)c1C2=O)C[C@@](O)(C(=O)CO)C[C@@H]3O[C@H]1C[C@H](N)[C@H](O)[C@H](C)O1	–	24.3 µM (active) and 29.8 µM (active)	–	–	inactive	inactive	inactive	–	–	–	–
COC(=O)Nc1nc2ccc(S(=O)c3ccccc3)cc2[nH]1 (stereo not given)	–	–	inactive	inactive	inactive	inactive	–	–	–	inactive	–
O=C(O)c1ccccc1Nc1cccc(C(F)(F)F)c1	inactive	–	inactive	–	inactive	inactive	–	inactive	–	–	–
C[C@]12CCC(=O)C=C1CC[C@@H]1[C@@H]2C(=O)C[C@@]2(C)[C@H]1CC[C@]2(O)C(=O)CO	–	inactive	–	inactive	inactive	inactive	inactive	–	–	inactive	–
O=S(=O)(O)c1ccc(O)cc1	inactive	–	inactive	inactive	inactive	inactive	inactive	–	–	inactive	–
Nc1ccccc1N	–	49.7 µM (active)	inactive	inactive	inactive	inactive	inactive	–	–	inactive	–
COC(=O)CCC(=O)OC	inactive	–	inactive	inactive	inactive	inactive	–	inactive	–	inactive	–
CCCCC(CC)COCC1CO1 (stereo not given)	inactive	–	inactive	inactive	inactive	inactive	inactive	inactive	–	inactive	–
O=c1oc(=O)c2cc3c(=O)oc(=O)c3cc12	–	inactive	inactive	inactive	inactive	inactive	inactive	inactive	–	inactive	–
c1ccc2sc(SSN3CCOCC3)nc2c1	–	inactive	inactive	inactive	inactive	inactive	inactive	inactive	–	inactive	–
c1ccc(Nc2ccccc2)cc1	inactive	–	inactive	inactive	inactive	inactive	inactive	–	–	inactive	–
O=C(/C=C/C=C/c1ccc2c(c1)OCO2)N1CCCCC1	inactive	–	inactive	inactive	inactive	inactive	inactive	–	–	–	–
C=C(C)C1CC=C(C)CC1 (stereo not given)	–	–	inactive	inactive	inactive	inactive	–	–	inactive	inactive	–
c1cc(N(CC2CO2)CC2CO2)ccc1OCC1CO1 (stereo not given)	inactive	–	inactive	–	inactive	inactive	inactive	inactive	–	inactive	–
Nc1ccc(Nc2ccccc2)cc1	–	–	inactive	inactive	inactive	inactive	–	–	–	inactive	–
COc1cc([C@@H]2c3cc4c(cc3[C@H](O)[C@H]3COC(=O)[C@H]23)OCO4)cc(OC)c1OC	inactive	–	inactive	–	inactive	inactive	inactive	–	–	–	–
C#C[C@]1(O)CC[C@H]2[C@@H]3CCC4=Cc5oncc5C[C@]4(C)[C@H]3CC[C@@]21C	inactive	–	–	38.6 µM (active)	inactive	inactive	–	–	61.1 nM (active)	–	–
CCC(C)(O)CCCC(C)C (stereo not given)	–	inactive	inactive	inactive	inactive	inactive	inactive	–	–	inactive	–
O=C(c1ccc(OCCN2CCCCC2)cc1)c1c(-c2ccc(O)cc2)sc2cc(O)ccc12	–	54.5 µM (active) and 30.6 µM (active)	–	61.2 µM (active) and 61.1 µM (active) and 26.6 µM (active)	inactive	inactive	–	–	30.6 µM (active) and 29.8 µM (active)	48.6 µM (active) and 68.6 µM (active) and 29.8 µM (active)	–
